CYP2C19 inhib: blocks human cytochrome P450 2C19; P33261; CYP2C19 Supersomes, luciferin-H EGE luminescence, 30 min; inhibition, % at 5 µM; 21% of 96,000 active; AID 778;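 active = CYP2C19 inhibition above a set limit at 5 µM in the primary screen, cut at about 50% in these data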;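 note: plate controls were negative control wells for no effect and 2.5 mM tranylcypromine positive control for full effect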
CYP2C9 inh: human CYP2C9 inhibition; CYP2C9 Supersomes, luciferin-H conversion, luminescence; inhibition, % at 5 µM; P11712; AID 777; 20% of 96,000 active;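 active = blocking of liver enzyme CYP2C9 beyond about 50% at 5 µM, limit read from the data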
Target sequence (P11712 whole entry, looked up): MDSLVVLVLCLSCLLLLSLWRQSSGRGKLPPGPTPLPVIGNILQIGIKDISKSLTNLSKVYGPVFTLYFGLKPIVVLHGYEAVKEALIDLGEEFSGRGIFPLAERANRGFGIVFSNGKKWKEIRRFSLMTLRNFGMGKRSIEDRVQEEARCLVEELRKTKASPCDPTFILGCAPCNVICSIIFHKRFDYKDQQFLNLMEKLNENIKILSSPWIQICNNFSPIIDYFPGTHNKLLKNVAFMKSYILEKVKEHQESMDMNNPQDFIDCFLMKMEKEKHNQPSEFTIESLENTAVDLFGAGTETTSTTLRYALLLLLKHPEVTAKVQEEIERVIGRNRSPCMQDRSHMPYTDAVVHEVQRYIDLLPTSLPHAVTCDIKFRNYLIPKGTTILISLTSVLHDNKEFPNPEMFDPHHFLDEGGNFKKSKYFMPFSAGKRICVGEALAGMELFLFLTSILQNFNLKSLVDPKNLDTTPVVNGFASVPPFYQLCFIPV
CYP2C9 act: increases human cytochrome P450 2C9 activity; 1.4% of 96,000 active; recombinant CYP2C9, luciferin-H conversion, luminescence; hits give high values; factor 1 = untreated enzyme, 0 = blocked; activation factor at 5 µM; P11712;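 active = activation factor of 2 or more for CYP2C9 at a 5 µM dose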;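 note: 0 = sulfaphenazole-blocked wells and 1 = vehicle-only wells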
Cav3 T inh: blocks human Cav3.2 T-type calcium channel. Cav3.2-expressing cells, Fluo-4 calcium fluorescence FDSS; hits give low values. B-score at 10 µM. 4% of 100,000 active. AID 449739;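 active = single-dose well whose peak fluorescence ratio is a statistical outlier from its plate by either plate-standardised score or position-corrected B-score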
CYP2C19 activ: increases human CYP2C19 enzyme activity. recombinant CYP2C19, luciferin-H EGE luminescence; hits give high values; 0 = fully inhibited enzyme, 1 = untreated enzyme. 96,000 tested, under 10 active. activation factor at 5 µM. AID 1025;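 active = activation factor of at least 2 at 5 µM in the primary screen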;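 note: 0 = wells with 2.5 mM tranylcypromine and 1 = vehicle-only wells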
Active calls of the source: *; nt = not tested or not shown. This is a sample that favours compounds with a hit; in the whole collection about 27% have one here.

SMILES | CYP2C19 inhib | CYP2C9 inh | CYP2C9 act | Cav3 T inh | CYP2C19 activ
CCn1c(SCc2nc3ccccc3[nH]2)nnc1-c1cccnc1 | 78* | -32 | 1.3 | -0.017 | 0.2
COc1cc(CNCCc2ccc(S(N)(=O)=O)cc2)ccc1OCc1ccc(Cl)cc1 | 53* | 36 | 0.6 | -0.2 | 0.5
Cc1oc(CC(C)C)c(CN)c1C(=O)O | 5 | 8 | 0.9 | 1 | 1
O=C(CCCn1c(=S)[nH]c2ccc(Br)cc2c1=O)N1CCN(c2ccccn2)CC1 | 70* | 55* | 0.4 | -1.9 | 0.3
COc1ccccc1N1CCN(C(=O)c2ccc3nc(-c4ccco4)c(-c4ccco4)nc3c2)CC1 | nt | nt | nt | -6.2* | nt
CCOc1ccccc1C(=O)N(CCC(=O)OC)c1ccccn1 | 53* | 11 | 0.9 | -0.89 | 0.5
COc1ccc(OC)c(-c2cc(C(=O)N3CCN(c4ccccc4)CC3)no2)c1 | 76* | 24 | 0.8 | -2.2 | 0.2
CC(=O)Nc1ccc(OC(F)(F)C(F)F)c(NC(C)=O)c1 | -15 | -6 | 1.1 | 0.79 | 1.1
O=C(COc1ccc(S(=O)(=O)NCc2ccccc2)cc1)NCC1CCCO1 (stereo not drawn) | -2 | 5 | 0.9 | 0.39 | 1
CSc1nc(N)nc(SCC(=O)c2ccccc2)c1C#N | 4 | 25 | 0.8 | nt | 1
COc1ccc2c(c1)c(C(=O)CN1CCC(C(N)=O)CC1)c(C)n2C | -1 | 12 | 0.9 | 0.48 | 1
C#CCNC(=O)C1=C[C@@H](c2ccc(C(F)(F)F)cc2)C[C@@H](OCCCCO)O1 | nt | nt | nt | -0.59 | nt
COc1cccc(-c2nnc3n2N=C(C(C)(C)C)CS3)c1 | 68* | 30 | 0.7 | 0.56 | 0.3
COc1cccc(NC(=O)C(NC2CCCC2)c2ccccc2)c1 (stereo not drawn) | 20 | 21 | 0.8 | -2.3 | 0.8
CC1CN(C(=O)c2ccccc2)OC(c2ccc3c(c2)OCO3)O1 (stereo not drawn) | 13 | 30 | 0.7 | -0.097 | 0.9
CCCCCCNC(=O)C(C#N)c1nc2ccccc2nc1N1CCCC1 (stereo not drawn) | 28 | 13 | 0.9 | -7.1* | 0.7
CCOC(=O)c1c(C)[nH]c(C(=O)COC(=O)CCC(=O)c2ccc3c(c2)OCCO3)c1C | 6 | 43 | 0.6 | 0.41 | 0.9
Cc1ccc(Oc2ncc(-c3ccc(Cl)cc3)cn2)cc1 | 25 | 1 | 1 | nt | 0.7
CCOC(=O)C1CCCCN1Cc1ccccc1C(F)(F)F (stereo not drawn) | 95* | 52* | 0.5 | -3.3 | 0
C/C(N)=C(/C#N)C(=O)CSc1nnnn1-c1ccc(C)cc1C | 100* | 31 | 0.7 | -0.23 | 0
CC1=C(C(=O)OCC2CCCO2)C(c2ccccc2)NC(=O)N1 (stereo not drawn) | 62* | 18 | 0.8 | 1 | 0.4
O=C1C=C(N2CCN(C3=CC(=O)CCC3)CC2)CCC1 | 0 | -13 | 1.1 | nt | 1
CC(=O)/C(C#N)=C1\NC(=O)C(Cc2ccc(C)c(C)c2)S1 (stereo not drawn) | -5 | 94* | 0.1 | -1.7 | 1.1
C=CCOC(=O)C1=C[C@H](c2cn(C(C)=O)c3ccccc23)C[C@H](OCc2ccc(CO)cc2)O1 | nt | nt | nt | -0.75 | nt
Cc1nc(-c2ccccn2)sc1C(=O)Nc1ccc(Cl)c(Cl)c1 | 10 | 41 | 0.6 | -1.2 | 0.9
SMILES | CYP2C19 inhib | CYP2C9 inh | CYP2C9 act | Cav3 T inh | CYP2C19 activ
CCOC(=O)c1sc(NC(=O)c2cc3n(n2)C(C(F)(F)F)CC(c2ccccc2)N3)c(C(=O)OCC)c1C (stereo not drawn) | 6 | 27 | 0.7 | -0.02 | 0.9
COc1ccccc1C(=O)OCc1c(F)cccc1Cl | 73* | -237 | 3.4* | -1.9* | 0.3
Cc1cccc2cc(CN(Cc3ccc(F)cc3)C(=O)C(F)(F)F)c3nnnn3c12 | nt | nt | nt | 0.42 | nt
CCOC(=O)/C(C#N)=C\c1ccc(OCC(=O)Nc2ccc(C)cc2C)c(OC)c1 | 78* | 27 | 0.7 | 0.067 | 0.2
COc1ccc(C(C)=O)c(Oc2nc(CN3CCOCC3)nc3scc(-c4cccs4)c23)c1 | 44 | 51* | 0.5 | -1.9 | 0.6
O=C(c1ccco1)n1nc(-c2ccco2)nc1SCc1ccccc1 | 35 | 18 | 0.8 | -0.12 | 0.7
O=C1Nc2ccccc2C12OC1CCCCC1O2 (stereo not drawn) | -14 | -23 | 1.2 | -1.7 | 1.1
CCCCCCCCn1c(N2CCN(c3cccc(Cl)c3)CC2)nc2c1c(=O)[nH]c(=O)n2C | 15 | 52* | 0.5 | -2 | 0.9
S=C(NCCSCc1ccccc1Cl)Nc1ccccc1 | 96* | -94 | 1.9 | -6.4* | 0
c1ccc2c(-n3cccn3)cccc2c1 | 23 | -7 | 1.1 | 1 | 0.8
COc1ccc(COC(=O)N/N=C(\C)CC(=O)Nc2c(C)cc(C)cc2C)cc1 | 3 | 8 | 0.9 | nt | 1
Cc1cc(NC(=O)CSc2nnc(-c3ccc(Br)o3)n2Cc2ccccc2)no1 | 58* | 66* | 0.3 | -5* | 0.4
Cc1ccc(S(=O)(=O)NC(CC(C)C)C(=O)NCc2ccco2)cc1 (stereo not drawn) | 54* | 56* | 0.4 | 0.99 | 0.5
CCCCCCCCNC(C)C(O)c1ccc(SC(C)C)cc1 (stereo not drawn) | nt | nt | nt | -4.5* | nt
Cc1ccc(-n2ncc(C(=O)NCc3ccc4c(c3)OCO4)c2NC(=O)c2ccco2)cc1C | 64* | 87* | 0.1 | -6.2* | 0.4
O=C(c1cc2nc(-c3ccco3)cc(C(F)(F)F)n2n1)N1CCN(Cc2ccccc2)CC1 | 47 | 64* | 0.4 | -1.2 | 0.5
CCOC(=O)COc1ccc(S(=O)(=O)N2CCc3ccccc3C2)cc1 | 56* | -49 | 1.5 | -0.58 | 0.4
CCCc1cc(=O)[nH]c(SCC(=O)N2CCN(S(=O)(=O)c3ccc(C)cc3)C2)n1 | 12 | 13 | 0.9 | 0.62 | 0.9
CN(C(=O)c1cccc(Nc2ccc(-c3ccc4c(c3)OCCO4)nn2)c1)C1CCCCC1 | nt | nt | nt | -3.8* | nt
Cc1ccc2[nH]c(=O)c(CN(Cc3ccco3)C(=O)c3cccs3)cc2c1 | nt | nt | nt | -0.36 | nt
CCCCOc1ccc(Br)cc1/C(C)=N/NC1=NCCN1 | nt | nt | nt | -6.7* | nt
COC(=O)CSc1nc2ccccc2c(=O)n1C | 11 | 0 | 1 | 0.66 | 0.9
CSc1nc(-c2ccccc2)nc(N2CCN(C)CC2)c1C(C)=O | 56* | 53* | 0.5 | -0.084 | 0.4
CCN(CCO)Cc1csc2ccc(Br)cc12 | 38 | -28 | 1.3 | 0.24 | 0.6
CCOC(=O)c1cnc2ccc(C)cc2c1Nc1ccc(N2CCOCC2)cc1 | 78* | 81* | 0.2 | -0.028 | 0.2
N#CC1=C(N)OC2=C(C(=O)CCC2)C1CCc1ccccc1 (stereo not drawn) | 94* | 92* | 0.1 | -0.24 | 0.1
COC(=O)c1cc(NCc2cccs2)ccc1N1CCOCC1 | 77* | 64* | 0.4 | 0.91 | 0.2
OCCCc1nc2n(n1)C(c1cccs1)C=C(c1ccccc1)N2 (stereo not drawn) | 58* | 96* | 0 | -9.9* | 0.4
